Assay results from ChEMBL document CHEMBL1157539, “Thousands of chemical starting points for antimalarial lead identification” (Nature, 2010).

What was measured:
Assay type in all cases: functional
Plasmodium falciparum [1] = test: GSK_TCMDC: Inhibition of Plasmodium falciparum 3D7 in whole red blood cells, using parasite LDH activity as an index of growth. Test compounds present at 2uM
Plasmodium falciparum [2] = test: GSK_TCMDC: Inhibition of Plasmodium falciparum Dd2 in whole red blood cells, using parasite LDH activity as an index of growth. Test compounds present at 2uM
HepG2 = test: GSK_TCMDC: Percent inhibition of human HepG2 cell line. Test compounds present at 10uM.

| SMILES | Inhibition (Plasmodium falciparum [1]) [%] | Inhibition (Plasmodium falciparum [2]) [%] | Inhibition (HepG2) [%] |
| --- | --- | --- | --- |
| CC(=O)c1cc(N2CCCC2)ccc1N | 97 | 97 | 1 |
| COc1cc(-c2nc(-c3ccccc3)c(-c3ccccc3)[nH]2)cc(OC)c1O | 100 | 90 | 5 |
| COc1cc2nc(Nc3ccc4c(ccn4Cc4ccccc4)c3)nc(Nc3ccc4c(ccn4Cc4ccccc4)c3)c2cc1OC | 89 | 80 | 0 |
| Clc1ccc(C=NN=c2cc[nH]c3ccccc23)cc1 | 100 | 97 | 5 |
| Cl.Nc1c2c(nc3cc(NC(=O)c4ccc([N+](=O)[O-])cc4)ccc13)CCCC2 | 100 | 58 | 11 |
| CC(C)N1CCC(N(Cc2ccc(-c3ccc(C(F)(F)F)cc3)cc2)C(=O)Cn2c(SCc3cccc(F)c3F)cc(=O)c3ccccc32)CC1.O=C(O)C(O)C(O)C(=O)O | 100 | 77 | 52 |
| COc1ccc2nccc([C@@H](O)CN3CCC(NCc4nc5c(cc4Cl)OCC(=O)N5)C(F)C3)c2c1.Cl (stereo not given in full) | 84 | 29 | 4 |
| COc1ccc(-c2nc(NC(=O)Cc3ccc4c(c3)OCCO4)sc2C)cc1 | 100 | 99 | 0 |
| CNC(=O)Cc1ccc(C(=O)Nc2cccc(-c3cccc(-c4nc5cc(C(F)(F)F)ccc5[nH]4)c3)c2)cc1 | 95 | 37 | 40 |
| N#Cc1cc(C(=O)c2cc(Cl)ccc2O)cn(-c2cccc(C(F)(F)F)c2)c1=O | 87 | 7 | 0 |
